Source: ChEMBL document CHEMBL3988442, “University of Dundee, Small-Polar-MMV Screening Library” (2021)

biological target: AMP-activated protein kinase, AMPK (Homo sapiens) (UniProt P54646+O43741+P54619+Q9UGJ0+Q9Y478+Q13131+Q9UGI9); assay: AMP-dependent Kinase enzyme assay. An in vitro enzyme assay that detects ADP turnover that is directly proportional to AMPK activity. This uses naive AMPK that is activated during the assay with MK-8722; type: functional; set-up: scale not given: direction of the effect not stated beside the values; conditions: 30 µM

Row | SMILES | Percent Effect
1 | OCCC1(NCc2ccc(-n3cccn3)cc2)CCOCC1 | -4.22%
2 | O=C(NCc1ccco1)N1CCOC(c2ccccc2Cl)C1 (stereo not given) | 3.01%
3 | COC1CCN(c2ccc(F)cc2CN(C)CC(N)=O)CC1 | 5.84%
4 | Cc1nn(C)c(C)c1-c1ccc(=O)n(C(C)C(=O)NC2CC2)n1 (stereo not given) | 9.59%
5 | COc1ccc(OC)c(C(C(=O)O)N2CCSCC2)c1 (stereo not given) | 0.166%
6 | CC(C)(C)c1noc(CCCC(=O)N2CCNC(=O)CC2)n1 | -2.76%
7 | Cc1noc(-c2ccc(N(C)Cc3ccncn3)nc2)n1 | 0.463%
8 | CN(C)C[C@@H]1CN(C(=O)c2cc(-c3ccccc3)n[nH]2)C[C@@H]1CO | -6.79%
9 | CN(C)S(=O)(=O)N1CC[C@]2(O)CCN(c3cc(C#N)ccn3)C[C@@H]2C1 | -3.03%
10 | CN(C)C(=O)N1CCCC(C(=O)N(C)Cc2cnc(N)nc2)C1 (stereo not given) | -2.52%
11 | CC(C)n1ccnc1CNC(=O)c1cccc(CCC(C)(C)O)c1 | 6.45%
12 | CC(=O)Nn1ccc2c(nnc3c(-c4ccccc4)cnn32)c1=O | 12.7%
13 | NC(=O)CNC(=O)c1cc(Cn2cnc3ccccc32)[nH]n1 | -3.37%
14 | CNC(=O)Cc1ccc(NC(=O)NCc2ncc(C)s2)cc1 | -2.7%
15 | CN(CCc1cccs1)CCc1nccs1 | -4.34%
16 | Cc1oc(-c2ccco2)nc1CN1CCc2cncnc2C1 | -10.6%
17 | NC(=O)CN(Cc1ncc(-c2ccc(F)cc2)o1)C1CCCC1 | -3.13%
18 | CCOC(=O)c1n[nH]cc1CN1CCCC(N(C)Cc2ccccc2)C1 (stereo not given) | -0.954%
19 | CCC1COCCN1C(=O)NCc1nccn1Cc1ccccc1 (stereo not given) | -0.566%
20 | O=S(=O)(Cc1nc(C2CC2)no1)c1ccccc1F | 1.42%

Row | SMILES | Percent Effect
21 | Cc1ccc(C(=O)NCCC2CN(C3CCCC3)CCO2)c(C)c1 (stereo not given) | 4.11%
22 | O=C(NCc1nc[nH]n1)c1cc(COc2ccccc2F)[nH]n1 | -3.43%
23 | O=C(Nc1cccc(N2CCOCC2)c1)N[C@H](CO)c1ccccc1 | 6.04%
24 | O=C(c1nc(=O)[nH]c2ccccc12)N1CCCC(CC2CC2)(C(=O)O)C1 (stereo not given) | -0.821%
25 | Cc1ccc(O)c(C(=O)N2CCC3(CCCNC3)C2)c1 (stereo not given) | 11.1%
26 | Cc1nn2cccnc2c1C(=O)NCc1ccccc1OC1CCC1 | 6.53%
27 | CN1CC2(CCN(CCCOCc3ccccc3)CC2)OC1=O | 2.54%
28 | Cc1c(NC(=O)N(C)CCO)cccc1OC1CCCC1 | -3.01%
29 | OC(CNCc1nnc2ccccn12)c1ccc2c(c1)OCCCO2 (stereo not given) | 9.77%
30 | CC(C)OCCS(=O)(=O)N1CCN(Cc2ccco2)CC1 | -2.52%
31 | COCc1ncc(CN2CCC3(CCNCC3)CC2)cn1 | -3.83%
32 | CS(=O)(=O)c1ccc(CN2C[C@H]3CC[C@@H]2CN(c2ncccn2)C3)cc1 | 9.64%
33 | Cc1n[nH]c(C)c1CNc1ccc(-c2nc(C3CC3)no2)cn1 | -4.61%
34 | Cn1cc(S(=O)(=O)NCc2ccsc2)cn1 | -0.312%
35 | OC(c1cnn(-c2ccccc2)c1)C(F)(F)F (stereo not given) | -6.83%
36 | CNC(=O)COC(=O)c1cccc(-n2ccc(C(F)(F)F)n2)c1 | 5.41%
37 | Cc1cc(C(=O)N2CC[C@H](N3CCN(C)CC3)[C@H](CCCO)C2)n(C)n1 | 10.5%
38 | Cc1occc1CNc1ncccc1S(N)(=O)=O | 6.37%
39 | CCNc1ncc(C(=O)NCc2csc(-c3cnccn3)n2)cn1 | -2.88%
40 | CSCC(C)(O)CNS(=O)(=O)c1ccc(F)cc1 (stereo not given) | -4.97%
